# The list is not random: actives were taken first. Their share in the collection is about 6%.
# D1 agonist = agonists of human D1 dopamine receptor; 360,000 compounds, 1% hits; P21728; activation, % at 2 µM; HEK293 T-REx D1 cells, calcium flux, agonist mode; in the data active = activation above about 30%; also: 0% is about no effect
# Target sequence (P21728 whole entry, looked up): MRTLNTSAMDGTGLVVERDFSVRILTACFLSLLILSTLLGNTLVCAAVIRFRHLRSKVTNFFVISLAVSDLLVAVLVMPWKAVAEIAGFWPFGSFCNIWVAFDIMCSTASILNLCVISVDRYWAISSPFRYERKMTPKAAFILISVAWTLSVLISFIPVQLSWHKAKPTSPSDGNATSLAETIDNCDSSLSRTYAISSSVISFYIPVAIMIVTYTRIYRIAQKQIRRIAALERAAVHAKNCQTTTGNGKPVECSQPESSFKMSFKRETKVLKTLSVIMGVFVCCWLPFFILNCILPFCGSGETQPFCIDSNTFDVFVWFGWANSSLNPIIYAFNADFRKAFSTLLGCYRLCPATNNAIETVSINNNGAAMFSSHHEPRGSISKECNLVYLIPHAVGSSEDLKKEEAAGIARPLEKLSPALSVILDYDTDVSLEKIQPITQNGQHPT
#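 Tetracycline-induced HEK293 TREx D1 cells, force-coupled to calcium signalling, were dye-loaded with a no-wash calcium kit. Compound was pin-added after a 10 s baseline. Fluorescence was read kinetically at 1 cycle/s for 180 s, with calcium rises flagged as agonism.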
# D1 potentiator = potentiators of human D1 dopamine receptor; P21728; HEK293 TREx D1 cells, calcium flux, dopamine EC20 potentiation; potentiation, % at 10 µM; 360,000 compounds, 0.036% hits; AID 504651; in the data active = potentiation above about 30%; also: 0% is about no effect
# D1 antagonist = blocks dopamine activation of the human D1 receptor | 360,000 compounds, 3.2% hits | activity change, negative = inhibition, % at 10 µM | HEK293 TREx D1 cells, calcium flux, dopamine EC80; stronger effect = lower value | AID 504652 | P21728; in the data active = activity change below about -30%; also: % is scaled to controls: 0 for no effect and ±100 for the full control effect
#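 Inducible Hek293 Trex D1 cells (tetracycline, overnight, 30 C). Calcium dye 30–90 min RT. Antagonist mode: EC80 dopamine added after 180 s compound read.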
# D3 ag = agonists of human D3 dopamine receptor. D3R DiscoveRx beta-arrestin cells, luminescence, 90 min. AID 652048. 410,000 compounds, 0.58% hits. max activation, %; in the data active = max activation above about 30%; also: 0% is about no effect
#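 Agonist mode: compounds and dopamine controls were applied to plated cells for 90 min at 37 degrees C after an overnight attachment at 1500 cells/well. Luminescent read-out followed 30 - 60 minutes at room temperature with DiscoveRx detection reagent.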
# D3 antag = antagonists of human D3 dopamine receptor; D3R cells, DiscoveRx beta-arrestin luminescence, antagonist mode; stronger effect = lower value; 360,000 compounds, 2.5% hits; max response, negative = inhibition, %; P35462; in the data active = max response below about -50%; inconclusive = no clear call, values can overlap the other calls; also: % is scaled to controls: 0 for no effect and ±100 for the full control effect
#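 Cells expressing the human receptor were seeded at 1500 cells/well, incubated overnight at 37 degrees C in 5% CO2, then exposed to library compounds with dopamine controls for 90 minutes at 37 degrees C before luminescent detection.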
# * hit, by the source's call; u = inconclusive; x = not tested or not shown; ! = repeats disagree.
SMILES,D1 agonist,D1 potentiator,D1 antagonist,D3 ag,D3 antag
COc1cccc(CN2CCC2(C)C(=O)Nc2ccc(C)c(O)c2)c1F (configuration not stated),x,x,x,7,32
CC(=O)c1c(C)[nH]c(C(=O)OCC(=O)c2ccc(C)s2)c1C,4,-7,-11,44*,-3
CC1CN(C(=S)Nc2ccccc2C(F)(F)F)CC(C)O1 (configuration not stated),2,-1,-34*,3,1
COc1cc(CNC(C)C23CC4CC(CC(C4)C2)C3)ccc1OCC(=O)NC(C)(C)C (configuration not stated),37*,0,2,-14,-7
CN(C)CCn1c2c(c(SCC(=O)Nc3ccc(F)cc3F)nc1=O)CCC2,1,-2,x,-18,x
O=C(CCC1N=C2c3ccccc3N=C(SCc3cccc(F)c3)N2C1=O)NC1CCCCC1 (configuration not stated),2,-2,5,1,x
CCCCNC(=O)CCn1c(=O)c2ccccc2n(CC(=O)NCCc2ccc(OC)c(OC)c2)c1=O,0,-3,-6,18,33
CCOc1ccc(Sc2cc(C(=O)NC(C)c3ccccc3)c3ccccc3n2)cc1 (configuration not stated),-3,-3,-30*,8,x
COc1ccc(C2=C/C(=C\c3cccc(OC(C)=O)c3)C(=O)O2)cc1,81*,-7,-31*,-2,-18
COc1cc(NC(=O)c2ccc(-c3ccc(F)c(F)c3)c3ccoc23)cc(OC)c1OC,x,x,x,4,9
CCOC(=O)CN(C(=O)CSc1nnc2c(n1)[nH]c1ccc(OC)cc12)c1ccc(F)cc1,2,1,3,-7,-65*
Cc1ccc(CN2CCC(C)(Oc3cccc(Cl)c3)C2)cc1 (configuration not stated),x,x,x,-22,-103*
O=S(=O)(c1ccccc1)c1nnn2c1nc(NCc1cccs1)c1sccc12,4,-8,-17,2,x
O=C(NC1CCCCCC1)C1CCCN1S(=O)(=O)c1cccc2cccnc12 (configuration not stated),0,2,8,-12,0
c1ccc(CN2c3ccccc3-c3nc4ccccc4n3C2c2ccccn2)cc1 (configuration not stated),1,-9,32,4,-1
Cc1nnc(N2CCC(C(=O)N3CCCCC3)CC2)c2nn(-c3ccccc3)c(C)c12,4,-1,16,-4,x
O=C[C@H](O)[C@@H](O)[C@H](O)[C@H](O)CO,x,x,x,10,x
Cc1ccc(C(C)C)c(OCCCNCc2cccnc2)c1,10,-4,-21,-7,u
CSCCC(NC(=O)c1ccc(Cl)cc1)C(=O)OCC(=O)Nc1ccc(C#N)cc1 (configuration not stated),4,-7,-40*,0,-6
Cc1ccc(CNC(=O)Cn2c(=O)n(-c3ccc(C)c(F)c3)c(=O)c3sc4ccccc4c32)cc1,2,-3,-9,-11,x
CCOc1ccc(-c2cc3cc(OC)c(OC)cc3c(C)n2)cc1,-1,4,0,-6,-2
O=C(Nc1ccc(S(=O)(=O)N2CCCCCC2)cc1)c1ccco1,2,2,-5,-2,u
Cc1sc2ncnc(N3CCC(C(=O)NNC(=O)COc4ccccc4Cl)CC3)c2c1C,12,-14,5,30*,48
Cc1nc(NCCCN2CCOCC2)c2cnn(-c3ccccc3)c2n1,x,x,x,-19,-51*
CCOC(=O)/C(C#N)=C\C=C1C=CN(C)C=C1,45*,-3,-20,7,-4
SMILES,D1 agonist,D1 potentiator,D1 antagonist,D3 ag,D3 antag
CC(O)(c1ccc(F)c(F)c1)c1nc(-c2ccc3ccccc3c2)cs1 (configuration not stated),x,x,x,-9,-56*
Cc1cc(C)n(CC(=O)N/N=C/c2cc(Br)cc([N+](=O)[O-])c2O)n1,0,3,-6,-12,-66*
COC(=O)CN1C(=O)C(C)=C(c2ccc(C)cc2)S1(=O)=O,1,-6,-36*,10,-6
CC(=O)Nc1ccccc1-c1nc2ccccc2n(C(C)C(=O)c2ccc(C)c(C)c2)c1=O (configuration not stated),51*,-1,-3,-18,x
O=C1C(=C2CCc3ccccc32)Cc2ccccc21,x,x,x,-6,3
COc1cccc(C(=O)NCCS(=O)(=O)N2CCCC2)c1,4,2,-9,-5,-63*
COc1ccc(CCNC(=O)CCc2c(C)nc3cc(-c4cccc(F)c4)nn3c2C)cc1OC,2,0,-34*,-7,x
COc1ccc(OC)c2c1C(=O)C(Cl)=C(Cl)C2=O,10,-8,-27,-23,-126*
CCOc1ccc(NC(=O)CN2CCN(C3CCCCC3)C(=O)C2=O)cc1,3,1,-11,-25,x
Cc1ccc(N=Cc2c(O)c3ccccc3n(C)c2=O)cc1,-1,2,5,7,11
Cc1ccc(OCC(=O)Nc2ccc(Cl)c(-c3nc4ncccc4o3)c2)cc1C,7,-3,2,3,x
CN(C)S(=O)(=O)Oc1ccc(C(=O)Nc2cccc(Cl)c2)cc1,24,-7,-47*,-5,-10
C[C@@H](NC(=O)[C@@H]1CCCN1C(=O)[C@@H]1CCCN1C(=O)c1cccc(Cl)c1)c1ccccc1,x,x,x,1,14
COc1ccc(C(CNC(=O)c2cccc(NS(=O)(=O)c3ccc(C)c(F)c3)c2)N(C)C)cc1 (configuration not stated),11,-7,-13,-23,-59*
O=C(CSc1n[nH]c(=O)n1Cc1ccccc1)Nc1ccc(F)c(F)c1F,34*,-4,4,-2,-18
Cn1nc(C(C)(C)C)cc1C(=O)N1CCCCC1c1cc(C(=O)NCc2cccnc2)no1 (configuration not stated),x,x,x,-3,0
Nc1nc(NC2CC2)c2ncn([C@@H]3C=C[C@@H](CO)C3)c2n1,x,x,x,6,x
COc1ccccc1/C=C/CN1CCN(Cc2ccc(F)cc2)C(CCO)C1 (configuration not stated),2,-4,6,-43,-82*
COc1cccc(CNC(=O)CSc2nc(=O)[nH]c3c2CCCC3)c1,0,1,x,2,x
COc1ccc(Cl)cc1NC(=O)c1cc(-c2ccc3c(c2)OCO3)on1,3,0,-3,2,x
C=CCc1ccccc1OCCNCc1ccccc1,12,-17,-50*,-14,-88*
O=C(N/N=C/c1ccccc1)c1cccc2ccccc12,x,x,x,-4,5
CN(C)CC#CCC(O)(c1ccccc1)C1CCCCC1 (configuration not stated),5,0,5,-13,-55*
O=C(NCc1ccccc1)C1CCN(c2ncnc3c2nc2n3CCCCC2)CC1,0,-3,-33*,1,x
Cc1[nH]c(C)c(S(=O)(=O)Nc2cccc(Cl)c2C)c1C(=O)N1CCCC1,-1,-9,4,-3,-65*
NNC(=O)c1csc(-c2ncc(C(F)(F)F)cc2Cl)n1,2,-1,-11,0,-7
Cc1cc2c(c(=O)o1)C(Cc1ccccc1)C(C#N)=C(N)O2 (configuration not stated),1,-6,-56*,1,11

# Assay outcomes deposited in PubChem by National Center for Advancing Translational Sciences (NCATS).
